ABHD5-PLIN5 inh: ABHD5-PLIN5 interaction inhibitors, primary screen, cell lysate, split luciferase complementation, luminescence. Split G. princeps luciferase complementation, 4 h. inhibition, % at 4 µM. 0.78% of 360,000 active. AID 602281, 2012;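 active means inhibition above the mean inhibition across every tested compound plus 3 SD, cut at about 22% in these data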
Target sequence (Q00G26 whole entry, looked up): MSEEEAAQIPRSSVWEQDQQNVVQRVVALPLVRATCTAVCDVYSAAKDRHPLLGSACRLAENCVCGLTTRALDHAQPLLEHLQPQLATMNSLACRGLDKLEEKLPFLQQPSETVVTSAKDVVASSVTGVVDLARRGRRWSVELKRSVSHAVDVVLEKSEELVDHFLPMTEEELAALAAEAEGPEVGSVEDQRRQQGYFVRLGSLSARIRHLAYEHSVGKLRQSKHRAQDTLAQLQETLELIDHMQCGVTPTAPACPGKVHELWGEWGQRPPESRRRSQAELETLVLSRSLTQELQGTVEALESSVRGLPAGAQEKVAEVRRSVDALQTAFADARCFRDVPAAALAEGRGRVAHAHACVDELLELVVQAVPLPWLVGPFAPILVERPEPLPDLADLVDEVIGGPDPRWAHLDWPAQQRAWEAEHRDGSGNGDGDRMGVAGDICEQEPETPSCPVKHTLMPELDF
Target sequence (Q8WTS1 whole entry, looked up): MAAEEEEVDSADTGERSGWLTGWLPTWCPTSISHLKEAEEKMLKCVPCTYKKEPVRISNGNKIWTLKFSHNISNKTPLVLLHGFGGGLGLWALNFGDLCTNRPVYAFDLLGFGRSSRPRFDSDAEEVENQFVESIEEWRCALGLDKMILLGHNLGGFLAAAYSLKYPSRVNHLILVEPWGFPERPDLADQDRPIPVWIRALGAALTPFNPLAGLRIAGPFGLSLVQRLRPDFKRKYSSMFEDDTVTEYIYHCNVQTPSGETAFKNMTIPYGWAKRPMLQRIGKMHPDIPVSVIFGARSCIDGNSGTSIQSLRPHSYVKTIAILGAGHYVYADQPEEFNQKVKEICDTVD
TRPM1 prom inh: inhibitors of MITF-dependent TRPM1 promoter reporter, primary screen, cell-based, SK-MEL-5, single point, luciferase; inhibition, % at 12.5 µM; AID 488899, 2010; 0.83% of 330,000 active; SK-MEL-5 TRPM1 promoter luciferase, 24 h;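 active means mean inhibition across replicates of 60% or more, whatever share of single replicates reaches that level; inconclusive means some that reach 60%, reason not given; inactive means mean inhibition across replicates below 60%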
Shn3 inh set2: reduction of Shn3 3'UTR firefly luciferase signal, primary screen, Schnurri-3 inhibitor project, cell-based, Clone20 osteoblasts, set 2. Clone20 osteoblast Shn3 3'UTR firefly luciferase, 24 h. 0.52% of 360,000 active. inhibition, % at 12.5 µM. AID 588674, 2011;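 active means mean inhibition of at least 75% with every replicate also reaching 75%; inconclusive means mean inhibition at least 75% but some replicate below; inactive means mean inhibition below 75%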
Peg3 prom inh: Peg3 promoter-driven luciferase inhibitors, primary screen, cell-based, HeLa, luciferase luminescence. HeLa PEG-Prom luciferase reporter, overnight. inhibition, % at 20 µM. 1.7% of 360,000 active. AID 588405, 2011;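 active means inhibition of at least 50% at 20 µM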
EWS-Fli block: EWS/Fli-driven NR0B1 reporter inhibitors, primary screen, A673 cells, NR0B1 luciferase, luminescence, MLPCN library; viability-normalised; inhibition, % at 12.6 µM; 0.67% of 350,000 active; AID 651661, 2012;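 active means mean inhibition of at least 50% after viability correction, with every replicate also passing that limit; inconclusive means mean reaches 50% but only one of two replicates passes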;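 further: firefly luciferase signal divided by Alamar Blue viability fluorescence both relative to DMSO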
PAX8 inh HTS: inhibitors of PAX8-driven TPO luciferase reporter, primary screen, RMG-I cells, single concentration. 1.2% of 360,000 active. AID 652154, 2013. SteadyGlo, 24 h. inhibition, % at 12.6 µM;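 active means mean replicate inhibition at least 60% with every replicate also reaching 60%; inconclusive means only one of the two criteria is met; inactive means mean below 60% and not all replicates reaching 60%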;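 further: luciferase light reporting Pax8 driven TPO promoter activity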
A number is an active result; i = inactive; ? = inconclusive; nt = no result given. A selection: hits, their analogues and other compounds. The true share with any hit is near 3%.

SMILES | ABHD5-PLIN5 inh | TRPM1 prom inh | Shn3 inh set2 | Peg3 prom inh | EWS-Fli block | PAX8 inh HTS
CO[C@H]1CN(C)C(=O)c2cc(NC(=O)c3ccc4c(c3)OCO4)ccc2OC[C@H](C)N(CCC(F)(F)F)C[C@@H]1C | nt | nt | nt | nt | i | nt
Cc1ccc(S(=O)(=O)N(C)C[C@@H]2OCCCC[C@@H](C)Oc3ccc(NS(=O)(=O)c4ccc(Cl)cc4)cc3C(=O)N([C@H](C)CO)C[C@@H]2C)cc1 | nt | nt | nt | nt | i | i
COc1cc(CCC(=O)Nc2ncc(C)s2)cc(OC)c1OC | i | i | i | i | i | i
O=C(Oc1ccc(Cl)c2cccnc12)N1CCOCC1 | i | i | i | i | nt | i
C[C@H](CO)N1C[C@H](C)[C@H](CN(C)CC2CC2)OCCCC[C@H](C)Oc2ccc(NC(=O)Nc3cccc4ccccc34)cc2C1=O | nt | nt | nt | nt | i | i
CN1CCN(c2ccc(NC(=O)c3ccc(-c4ccc(Br)cc4)o3)cc2)CC1 | i | i | i | 88.8 | i | i
Cc1cc(C)n(C(C[N+](=O)[O-])c2ccc(Cl)cc2)n1 (stereo not drawn) | i | i | i | 99 | nt | nt
N#CC1=C(Nc2ccccc2Cl)SC(c2ccncc2)NC1=O (stereo not drawn) | i | nt | i | i | i | i
CNc1nc(-c2ccccc2)nnc1C(F)(F)F | i | i | i | i | nt | i
CN(C)c1cc[n+](CC(=O)Nc2ccc(Oc3ccccc3)cc2)cc1 | i | i | i | i | i | 89
O=[N+]([O-])c1cc(S(=O)(=O)C(F)(F)F)ccc1Sc1nc2ccccc2s1 | i | i | 97.7 | 110.4 | nt | nt
Cc1ccc(C(=O)c2ccc(O)cc2)cc1C | i | i | i | i | nt | i
COc1cccc(-c2nc(C(=O)NCC3CCCO3)cc3c2[nH]c2ccccc23)c1 (stereo not drawn) | i | i | i | 56 | i | nt
NC(=S)N/N=C/c1ncc(C(F)(F)F)cc1Cl | i | i | 91 | i | nt | nt
O=S1(=O)c2ccc(Br)cc2N2CCC[C@@H]2CN1Cc1ccccc1 | i | i | i | i | 52 | i
CCCNC(=O)COC(=O)/C=C/c1ccc2c(c1)OCO2 | i | i | i | i | i | 69
Cc1ccccc1-c1ccc2c(c1)O[C@H](CN(C)Cc1ccc(C(=O)O)cc1)[C@H](C)CN([C@@H](C)CO)S2(=O)=O | nt | nt | nt | nt | i | i
O=C(NN=C(c1ccccc1)c1ccccn1)c1ccccc1 | i | 67 | 84 | i | i | 77
COc1ccc(S(=O)(=O)N(C)C[C@@H]2Oc3ccc(NC(=O)Nc4cccc5ccccc45)cc3C(=O)N([C@@H](C)CO)C[C@H]2C)cc1 | nt | nt | nt | nt | i | nt
COc1ccc(CN(C)C[C@H]2Oc3ccc(NC(=O)C4CCCCC4)cc3CC(=O)N([C@@H](C)CO)C[C@@H]2C)cc1 | nt | nt | nt | nt | i | nt
COc1ccccc1-c1nnc2sc(-c3ccc(N(C)C)cc3)nn12 | i | i | i | i | 60 | i
CN(C)C(=O)C[C@@H]1CC[C@H]2[C@H](COc3ccc(NC(=O)C4CCC4)cc3C(=O)N2C)O1 | nt | nt | nt | nt | i | nt
CCCC#Cc1ccc([C@H]2[C@@H](C#N)N(C(=O)C3CCCCC3)[C@H]2CO)cc1 | nt | nt | nt | nt | i | 79
C[C@H](CO)N1C[C@H](C)[C@@H](CN(C)S(=O)(=O)c2ccc(Cl)cc2)Oc2c(NC(=O)c3cnccn3)cccc2C1=O | nt | nt | nt | nt | i | nt
CCCNC(=O)C[C@@H]1CC[C@H]2[C@H](COc3ccc(NC(=O)c4cc(C)on4)cc3C(=O)N2C)O1 | nt | nt | nt | nt | i | i
SMILES | ABHD5-PLIN5 inh | TRPM1 prom inh | Shn3 inh set2 | Peg3 prom inh | EWS-Fli block | PAX8 inh HTS
CCOc1ccc(NC(=O)CN(C)C(=O)c2cn(-c3ccc(F)cc3)nc2-c2cccc(OC)c2)cc1OCC | i | i | i | i | i | i
CCN(CC)c1ccc(/C=N/Nc2nc(C)cc(=O)[nH]2)c(O)c1 | i | i | i | i | i | 75
COc1cc2nc(C3CCC3)nc(N3CCN(c4ccccn4)CC3)c2cc1OC | i | i | i | i | nt | nt
CCOc1ccc(OCc2ccc(C(=O)N/N=C(\C)c3ccccn3)cc2)cc1 | i | i | 92 | i | i | i
COc1ccc(CCNC(=O)Cn2nc(C)c3c(C)n(-c4ccccc4)nc3c2=O)c(OC)c1 | i | i | i | i | i | i
O=C(CSc1nnc(-c2ccco2)c(-c2ccco2)n1)c1ccccc1 | i | i | i | i | i | i
O=C(Nc1ccccc1Cl)c1ccc2c(=O)n3c(nc2c1)CCC3 | i | i | i | i | i | i
Cc1cccc(N2CCN(C(=O)c3[nH]c(C(F)(F)F)nc3-c3ccccc3)CC2)c1C | i | nt | i | i | i | 77.1
C[C@@H]1CCCCO[C@@H](CN(C)C(=O)Nc2ccc(C(F)(F)F)cc2)[C@H](C)CN([C@H](C)CO)C(=O)c2cc(NC(=O)c3ccncc3)ccc2O1 | nt | nt | nt | nt | i | i
O=C(Cn1c2[n+](c3ccc(C(F)(F)F)cc31)CCCCC2)Nc1ccc(Br)cc1 | 96 | i | i | i | nt | nt
CC(C)NC(=O)Nc1cccc2c1O[C@H](CN(C)Cc1ccncc1)[C@H](C)CN([C@H](C)CO)C2=O | nt | nt | nt | nt | i | i
C[C@H]1CN([C@@H](C)CO)S(=O)(=O)c2ccc(-c3ccccc3)cc2O[C@@H]1CN(C)C(=O)c1ccccc1F | nt | nt | nt | nt | i | nt
C[C@H]1CN([C@@H](C)CO)C(=O)c2cc(C3=CCCCC3)cnc2O[C@@H]1CN(C)Cc1ccccn1 | nt | nt | nt | nt | i | nt
COc1cccc(S(=O)(=O)Nc2ccc3c(c2)[C@@H]2C[C@H](CC(=O)NCc4ccc(Cl)cc4)O[C@@H](CO)[C@@H]2O3)c1 | nt | nt | nt | nt | i | 62.1
O=C1C2C3C=CC(C4CC34)C2C(=O)N1/N=C/c1ccc([N+](=O)[O-])o1 (stereo not drawn) | i | 75 | i | i | i | i
CC(=O)N1CCN(C(=O)c2[nH]c(C(F)(F)F)nc2-c2ccccc2)CC1 | i | nt | i | i | i | i
O=C(Cc1ccccn1)N[C@@H]1CC[C@@H](CCn2cc(-c3ccccc3)nn2)O[C@H]1CO | nt | nt | nt | nt | i | 99
Cc1cc(NC(=O)CSc2nc(C(C)(C)C)nc3ccccc23)no1 | i | i | i | i | i | i
Cc1noc(C)c1NC(=O)Nc1cccc2c1O[C@H](CN(C)Cc1ccc(-c3ccccc3)cc1)[C@@H](C)CN([C@H](C)CO)C2=O | nt | nt | nt | nt | i | 62
COc1ccccc1CNC(=O)C[C@@H]1CC[C@H](NC(=O)CC2CC2)[C@H](CO)O1 | nt | nt | nt | nt | i | i
CCOC(=O)/C=c1\s/c(=C\c2ccc3cc(OC)ccc3c2)c(=O)n1CC(=O)NCC1CCCO1 (stereo not drawn) | i | 68 | i | 61 | nt | nt
Cc1ccc(C(=O)NC(=C(Cl)Cl)S(=O)(=O)c2ccc(Cl)cc2)cc1 | i | i | i | 58 | i | i

Bioassay records deposited in PubChem BioAssay by several laboratories.
